Most compounds without a hit are left out; they make up all but 1.6% or so of the library.
Ub-GFP proteasome – inhibits proteasome, raising ubiquitin-GFP reporter fluorescence. Ubiquitin-GFP reporter cells, proteasome inhibition, GFP fluorescence; response scale: untreated = 0%, 10 µM MG-132 = 100%. AID 526. 67,000 tested, under 10 active. Potency, µM (highest dose often 45.9 µM), for inactives: top-dose activation (GFP accumulation), actives largely listed as activators; active = well fitted activation curve with a large enough effect, not every such curve was filed as active; inconclusive = small, poorly fitted or top-dose-only effect, or another doubt; inactive = no such curve, though single readings can be large or run the other way; also: potency is read from the fitted curve at half-maximal effect
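U2OS cells stably expressing ubiquitin(G76V)-GFP, seeded overnight in 0.5% FBS medium, were exposed to compounds (qHTS, 46 uM to 2.9 nM) for 4 hr at 37 °C. GFP-positive cells were counted by laser cytometry (488 ex/515 em), normalized between basal and 10 uM MG-132.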
Epigenetic mod – epigenetic modulators derepressing GFP locus in mouse cells. mouse C127i GFP locus derepression, cytometry, 30 h. Potency, µM (doses to about 46.1 µM), for inactives: at the highest dose GFP derepression (activation). 68,000 tested, 0.09% active. AID 597; also: % of control where 0% means no effect
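Read-out is the number of GFP-positive cells, scored as fluorescent objects 20 to 120 um wide, reflecting derepression of a silenced CMV-GFP reporter in murine C127i cells after 30 h compound exposure at 37 C.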
HBB splice mod – hemoglobin beta splicing modulation. HBB splicing reporter cell assay, activation; EGFP reporter with mutant IVS2-654 intron; response scale: normalised to 500 nM splice-correcting PNA. Potency, µM (top dose mostly 46.1 µM), for inactives: top-dose activation, usual class: activators. 65,000 tested, 0.06% active; also: potency is read from the fitted curve at half-maximal effect; 0% is about no effect
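Compounds were applied for 2 days to HeLa EGFP-654 cells, 500/well in Optimem with 2% FCS. The reporter's EGFP is disrupted by mis-splicing of beta-globin intron IVS2-654. Readout: summed well GFP fluorescence from 488 nm laser scanning; reference was 500 nM antisense […] 654 PNA.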
p53ts 39C kill – cytotoxicity in p53ts cells at nonpermissive temperature; 130,000 tested, 1.5% active; Potency, µM (highest dose often 46.1 µM), for the others: at the highest dose activity change, negative = cell killing, actives largely listed as cytotoxic; AID 902; H1299-p53A138V viability at 39C, ATP luminescence, 24 h; also: potency is read from the fitted curve at half-maximal effect; % is scaled to controls: 0 for no effect and ±100 for the full control effect; nearly all actives have a fitted effect of over 55% in size
Imprint erasure – genomic imprint erasure induction; mouse ES Peg3-LacZ reporter, beta-gal luminescence, 40 h; AID 1948; 110,000 tested, 0.02% active; Potency, µM (doses to about 60.7 µM), for the others: at the highest dose activity change, positive = activation, actives largely listed as activators; also: potency is read from the fitted curve at half-maximal effect
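Imprint erasure is scored as LacZ activity from the silenced maternal Peg3 allele in feeder-free female ES cells cultured 40 h with LIF. Luminescence is normalized to in-plate negative controls and fitted to the Hill equation.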
p53ts 32C kill – p53ts cell cytotoxicity, permissive temperature. H1299-p53A138V at 32C, ATP luminescence viability, 24 h. Potency, µM (top dose mostly 46.1 µM), for the others: at the highest dose activity change, negative = cytotoxicity, most hits filed as cytotoxic. 130,000 tested, 0.93% active;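 also: potency is read from the fitted curve at half-maximal effect; 0% = DMSO and -100% = full killing by reference compound; nearly all actives have a fitted effect of over 55% in size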
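Viability by ATPlite luminescence after 24 h compound treatment (up to 46 uM) at the permissive 32C. Cells are H1299 carrying p53 A138V. Scale runs from DMSO basal to 100 uM tamoxifen as full kill; AC50 from Hill fits.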
Numbers without * were called inactive; [ ] = another dose, or the depositor's remark. Unless noted, calls follow the shape of the dose curve; as a rule, active = well fitted curve in the direction sought with a large enough effect; inconclusive = small, poorly fitted or top-dose-only effect, or another doubt; inactive = no such curve, though single readings can be large; an effect the other way counts as inactive or inconclusive.

How did COc1ccc(-c2nnc(-c3ccc(N)cc3)o2)cc1 do in these assays?
Ub-GFP proteasome: 8%; Epigenetic mod: -2%; HBB splice mod: 3%; p53ts 39C kill: inconclusive; Imprint erasure: -49%; p53ts 32C kill: inconclusive

What do the screens show for `O=C(NCCCN1CCN(c2cccc(Cl)c2)CC1)c1cnn(-c2ccc(F)cc2)c1-n1cccc1`?
p53ts 39C kill: 2.5µM*; Imprint erasure: -10%[10.9 µM]; p53ts 32C kill: inconclusive

What do the screens show for `COCCNC(=O)c1ccccc1NC(=O)c1nsc2ccccc12`?
p53ts 39C kill: -13%; Imprint erasure: 13%[10.9 µM]; p53ts 32C kill: inconclusive

What do the screens show for `CSc1nc2c(sc3ccccc32)c(=O)n1Cc1ccc(C)cc1`?
p53ts 39C kill: -17%; Imprint erasure: -15%[10.9 µM]; p53ts 32C kill: -6%

How did O=C(NC1=NCCS1)c1cc2ccccc2o1 do in these assays?
Ub-GFP proteasome: 7%[9.17 µM]; Epigenetic mod: -2%; HBB splice mod: 0%[0.0738 µM]; p53ts 39C kill: 5µM*; Imprint erasure: -73%; p53ts 32C kill: 5µM*

How did CCc1ccccc1N(CC)C(=O)c1cc2c(s1)-c1ccccc1SC2 do in these assays?
p53ts 39C kill: inconclusive; Imprint erasure: -14%[10.9 µM]; p53ts 32C kill: 13%

Results for C=CCN1C(=O)C2C(C(=O)NCc3ccccc3)C3(C)C=CC2(O3)C1C(=O)NC(C)(C)C (stereo unspecified) ?
Ub-GFP proteasome: -3%; Epigenetic mod: 1%; HBB splice mod: 1%; p53ts 39C kill: -1%; Imprint erasure: 10µM*; p53ts 32C kill: 10%

What do the screens show for `O=C(Nc1ccc(N2CCCCC2)cc1)c1ccccc1`?
p53ts 39C kill: 13µM*; p53ts 32C kill: 5µM*

Results for COc1ccc(-c2cnc(C)o2)cc1S(=O)(=O)Nc1c(C)cc(C)cc1C ?
p53ts 39C kill: -25%; Imprint erasure: -13%[10.9 µM]; p53ts 32C kill: 9%

Results for NC(=O)c1nn2c(C(F)(F)F)cc(-c3ccc(Br)cc3)nc2c1Cl ?
p53ts 39C kill: 1%; Imprint erasure: -8%[10.9 µM]; p53ts 32C kill: -1%

How did CCc1nnc(SCC(=O)N(C)c2ccccc2)c2cc3sccc3n12 do in these assays?
p53ts 39C kill: 25µM*; Imprint erasure: -9%[10.9 µM]; p53ts 32C kill: -1%

What do the screens show for `CNc1nc(-c2ccc(N(C)C)cc2)nc2ccccc12`?
Ub-GFP proteasome: -4%; Epigenetic mod: 14%[9.22 µM]; HBB splice mod: inconclusive; p53ts 39C kill: 10µM*; Imprint erasure: -39%; p53ts 32C kill: 13µM*

How did CCCC[C@@H]1C[C@H]1C(NC(=O)c1ccccc1)c1ccc(Cl)cc1 (stereo partly specified) do in these assays?
HBB splice mod: 1%; p53ts 39C kill: -8%; Imprint erasure: -16%; p53ts 32C kill: -3%

Results for O=C(Nc1cccnc1)c1ccc(NC(=O)c2ccco2)cc1 ?
Ub-GFP proteasome: 4%; Epigenetic mod: 0%; HBB splice mod: 2%; p53ts 39C kill: 17%; Imprint erasure: -11%; p53ts 32C kill: 5%

How did Cc1nn(C(C)C(=O)NC2CCCCC2)c(=O)c2c1sc1ccccc12 (stereo unspecified) do in these assays?
p53ts 39C kill: 10µM*; Imprint erasure: -33%[10.9 µM]; p53ts 32C kill: 13µM*

What do the screens show for `COc1ccc(C(=O)Nc2ccc(N(C)Cc3ccccc3)c(C(=O)O)c2)cc1`?
p53ts 39C kill: -29%; Imprint erasure: -12%[10.9 µM]; p53ts 32C kill: -1%

What do the screens show for `COc1cccc(NC(=O)C2CCN(C(=O)N3CC(C)Oc4ccccc43)CC2)c1` (stereo unspecified)?
p53ts 39C kill: -23%; Imprint erasure: -21%[10.9 µM]; p53ts 32C kill: 5%

Results for Fc1ccc(-c2nc3n(n2)Cc2ccccc2-3)cc1 ?
Ub-GFP proteasome: -3%; Epigenetic mod: 0%; HBB splice mod: -1%; p53ts 39C kill: inconclusive; Imprint erasure: -94%; p53ts 32C kill: 16µM*

How did c1ccc2c(c1)Cc1cc3ccccc3nc1-2 do in these assays?
HBB splice mod: 9%; p53ts 39C kill: 13µM*; Imprint erasure: -89%; p53ts 32C kill: 7.9µM*

What do the screens show for `CCOc1cc(C#N)c(NC(=O)c2ccc(OC)c(S(=O)(=O)N3CCN(c4ccccc4)CC3)c2)cc1OCC`?
p53ts 39C kill: 1%; Imprint erasure: -11%[10.9 µM]; p53ts 32C kill: 3%

How did O=C(O)c1ccc(NC(=O)c2cc3ccccc3o2)cc1 do in these assays?
p53ts 39C kill: 10µM*; Imprint erasure: -41%[10.9 µM]; p53ts 32C kill: 7.9µM*

Results for CC(C)C(=O)Nc1ccc(-c2nc3cccnc3o2)cc1 ?
Ub-GFP proteasome: -12%; Epigenetic mod: 0%; HBB splice mod: 1%; p53ts 39C kill: 10µM*; Imprint erasure: -37%; p53ts 32C kill: 10µM*

How did C=Cc1ccc(Cn2c(C(=O)O)c(CNCc3ccccc3)c3ccc(C)cc32)cc1 do in these assays?
p53ts 39C kill: 16µM*; Imprint erasure: 3%[10.9 µM]; p53ts 32C kill: inconclusive

What do the screens show for `CCNC(=O)c1ccc(NC(=O)N2CCCCc3ccccc32)cc1`?
p53ts 39C kill: 9%; Imprint erasure: 11%[10.9 µM]; p53ts 32C kill: 7%

How did COc1cccc2sc(N(C)c3ccccc3)nc12 do in these assays?
Ub-GFP proteasome: -2%; Epigenetic mod: -2%; HBB splice mod: -7%[57.5 µM]; p53ts 39C kill: 13µM*; Imprint erasure: -64%; p53ts 32C kill: 10µM*

How did O=C(NCc1ccccc1Cl)c1cccc(C(F)(F)F)c1 do in these assays?
p53ts 39C kill: 16µM*; p53ts 32C kill: -25%

What do the screens show for `Cc1ccc(C(=O)Nc2nc3ccccc3c(=O)s2)cc1`?
Ub-GFP proteasome: 3%; Epigenetic mod: 0%; p53ts 39C kill: 16µM*; p53ts 32C kill: 13µM*

Results for COC(=O)c1ccc(C2C=C(c3ccc(Cl)cc3)Nc3nc4ccccc4n32)cc1 (stereo unspecified) ?
p53ts 39C kill: 11µM*; Imprint erasure: -20%[10.9 µM]; p53ts 32C kill: 8.9µM*

How did Cc1[nH]c2ccccc2c1C(c1ccccc1)c1ccc(Cl)s1 (stereo unspecified) do in these assays?
p53ts 39C kill: 13µM*; Imprint erasure: 8%[10.9 µM]; p53ts 32C kill: inconclusive

How did CC(C)(C)OC(=O)N1CCC(c2c(C(=O)NCCN3CCOCC3)cnn2-c2ccc(F)cc2)CC1 do in these assays?
p53ts 39C kill: -1%; Imprint erasure: 9%[10.9 µM]; p53ts 32C kill: 7%

How did CCc1ccc(C(=O)c2cn(CC(=O)Nc3ccc(F)cc3)c3ccc(OC)cc3c2=O)cc1 do in these assays?
p53ts 39C kill: -9%; Imprint erasure: -11%[10.9 µM]; p53ts 32C kill: -13%

What do the screens show for `CCOC(=O)c1ccccc1NC(=O)c1c(C)oc2ncnc(N3CCOCC3)c12`?
p53ts 39C kill: 3%; Imprint erasure: 6%[10.9 µM]; p53ts 32C kill: -4%

From PubChem
